Reference: PubChem BioAssay AID1159580 (chemical genetic matrix, 2015)
Out of some 5,500 compounds screened, about 2,000 (36%) were called active. Inconclusive results (about 18%) are left out. Rule as the data show it: active = normalized growth mostly below about 0.91 (no sharp cut-off); inconclusive = no clear call, values can overlap the other calls; inactive = mostly above about 0.92. This is one part of the list.

Experiment: chemical genetic growth profiling, strain panel (AID 1159580);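 also: tested at 20 µM; growth read once vehicle control cultures reached saturation at 30 °C; 1 = growth at the plate median or of vehicle wells; lower values mean less growth of the strain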
Details: S. cerevisiae deletion strains, growth OD
[1] = locus YAL013W, strain DEP1, active compounds read low
[2] = locus YBR229C, strain ROT2, active compounds read low
[3] = locus YDL101C, strain DUN1, active compounds read low
[4] = locus YDL134C, strain PPH21, active compounds read low
[5] = locus YDR150W, strain NUM1, active compounds read low
[6] = locus YEL061C, strain CIN8, active compounds read low
[7] = locus YGR078C, strain PAC10, active compounds read low
[8] = locus YHR030C, strain SLT2, active compounds read low
[9] = locus YHR087W, strain rtc3, active compounds read low
[10] = locus YJR075W, strain HOC1, active compounds read low
[11] = locus YLR039C, strain RIC1, active compounds read low
[12] = locus YLR058C, strain SHM2 (second series), active compounds read low
[13] = locus YLR085C, strain ARP6, active compounds read low
[14] = locus YLR262C, strain YPT6, active compounds read low
[15] = locus YML094W, strain GIM5, active compounds read low
[16] = locus YMR219W, strain ESC1, active compounds read low
[17] = locus YMR263W, strain SAP30, active compounds read low
[18] = locus YMR307W, strain GAS1, active compounds read low
[19] = locus YNL153C, strain GIM3, active compounds read low
[20] = locus YNL298W, strain CLA4 (second series), active compounds read low
[21] = locus YNL322C, strain KRE1, active compounds read low
[22] = locus YNR030W, strain Alg12, active compounds read low
[23] = locus YPL055C, strain LGE1, active compounds read low
[24] = locus YPL241C, strain CIN2, active compounds read low
[25] = locus YPR135W, strain CTF4, active compounds read low

Measured: normalized growth

CC(=O)c1ccc(-c2cccs2)s1
active: [8] 0.58 | [11] 0.777 | [13] 0.606 | [19] 0.878
inactive: [1] 0.95 | [2] 0.963 | [3] 0.944 | [4] 0.999 | [5] 0.953 | [6] 0.939 | [7] 0.989 | [9] 0.992 | locus YJL187C, strain SWE1, active compounds read low 0.978 | [10] 0.995 | [12] 0.972 | [14] 0.855 | [15] 0.887 | [16] 0.981 | [17] 1 | [18] 0.95 | locus YNL128W, strain TEP1, active compounds read low 0.98 | [20] 0.901 | [21] 0.985 | [22] 0.966 | [23] 0.9 | [24] 0.869 | [25] 0.69

O=C1CCC(c2cccs2)=NN1
inactive: [1] 0.979 | [2] 1 | [3] 0.974 | [4] 1 | [5] 0.986 | [6] 0.987 | [7] 0.99 | [8] 1.03 | [9] 0.999 | locus YJR043C, strain POL32, active compounds read low 1 | [10] 1.01 | [11] 0.993 | [12] 1 | [13] 0.998 | [14] 1.02 | [15] 1 | [16] 0.997 | [17] 1.03 | [18] 1.09 | [19] 0.998 | [20] 1.01 | [21] 0.985 | [22] 1 | locus YOL006C, strain TOP1, active compounds read low 0.99 | [23] 1.01 | [24] 1.05 | [25] 0.901
